Screening data deposited in PubChem by several laboratories.
Compounds with a hit are over-represented: about 2.9% of the library has one in this group of screens.
DAGLB inh – blocks human DAGLB lipase activity; AID 504411; inhibition, % at 5.17 µM; 340,000 tested, 0.059% active; HEK293T DAGLB membrane lysate, EnzChek fluorogenic substrate; Q8NCG7; in the data active = inhibition above about 34%;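 also: 0% = enzyme with vehicle and 100% = wells lacking enzyme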
Rtt109 HAT inh – C. albicans Rtt109 histone acetyltransferase inhibition | 330,000 tested, 0.16% active | Q5AAJ8 | purified Rtt109/Vps75, ThioGlo CoA-SH fluorescence, 4 h | inhibition, % at 34.9 µM;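 active = inhibition of at least 50% in every replicate; inconclusive = best replicate reaches 50% inhibition but some replicates fall short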
Target sequence (Q5AAJ8 whole entry, looked up): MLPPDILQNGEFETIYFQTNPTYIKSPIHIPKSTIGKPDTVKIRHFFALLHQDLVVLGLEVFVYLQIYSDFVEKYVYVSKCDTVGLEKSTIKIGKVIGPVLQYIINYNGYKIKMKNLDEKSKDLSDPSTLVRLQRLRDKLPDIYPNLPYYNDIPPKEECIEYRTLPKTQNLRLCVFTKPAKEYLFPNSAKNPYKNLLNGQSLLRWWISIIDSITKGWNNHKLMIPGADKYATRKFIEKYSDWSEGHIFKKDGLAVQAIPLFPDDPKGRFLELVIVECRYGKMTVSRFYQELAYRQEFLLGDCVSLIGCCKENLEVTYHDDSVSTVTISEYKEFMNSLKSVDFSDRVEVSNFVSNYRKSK
HGIII-sPLA2 inh – Inhibits HGIII-sPLA2 liposome hydrolysis, primary screen; AID 743126; Q9NZ20; 370,000 tested, 0.56% active; QFRET BODIPY PC-A2 liposome hydrolysis, fluorescence; inhibition, % at 12.2 µM;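 active = inhibition above mean plus 3 SD of compounds lying within the high and low control bounds, cut at about 19% in these data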;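 also: 0% = median of test compound wells and 100% = no enzyme DMSO wells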
Myeloid diff 2 – myeloid differentiation induction; 360,000 tested, 1% active; calls only at 10 µM; ER-HoxA9 myeloid progenitors, lysozyme-GFP differentiation, flow cytometry;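 active = normalized GFP-positive differentiation at or above the plate's own cutoff, the solvent-only control mean plus 3 SD; inconclusive = no clear call, values can overlap the other calls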;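 also: cells exposed to compound for four days before flow analysis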
H9c2 protect – modulators protecting cardiomyocytes from myocardial damage; H9c2 cardiomyocytes, H2O2 injury protection, ATPLite, 2 h; protection from H2O2 cell death, % at 20 µM; 360,000 tested, 0.63% active;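 active = compounds giving at least 50% protection of heart cells from peroxide-induced death in the single-dose screen, raw or plate-pattern-corrected value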;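 also: 0% = DMSO wells with peroxide and 100% = DMSO wells without peroxide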
ABHD5 PLIN5 PPI – ABHD5-PLIN5 protein interaction inhibition | Q00G26+Q8WTS1 | Split G. princeps luciferase complementation, luminescence, 4 h | inhibition, % at 4 µM | 360,000 tested, 0.78% active;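 active = inhibition above the mean inhibition across every tested compound plus 3 SD, cut at about 22% in these data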;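 also: 0% = DMSO only wells and the 100% control is not disclosed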
Myeloid diff – promotes myeloid progenitor differentiation; shares compounds with Myeloid diff 2; ER-HoxA9 myeloid progenitors, GFP/Mac1 double-positive flow; calls only; 2,300 tested, 2% active;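 active = share of green or green-and-red cells above 9 and 9% in run 1 or 4 and 3% in run 2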
GFP autofluor – compound fluorescence in myeloid differentiation counter-screen | shares compounds with Myeloid diff 2 | 2,300 tested, 7.4% active | ER-HoxA9 myeloid progenitors, no estrogen, GFP autofluorescence flow cytometry; vehicle wells 0%, positive control 100% | fluorescence response, % (concentration not given with the values);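 active = over 5% cells positive for green fluorescent reporter, or over 2% positive for both it and APC stain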;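 also: range taken on the double positive population between DMSO and positive control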
* marks the source's active call; other numbers are inactive results; i = inactive; ? = inconclusive; . = not tested or not shown; + = active, no number.

SMILES	DAGLB inh	Rtt109 HAT inh	HGIII-sPLA2 inh	Myeloid diff 2	H9c2 protect	ABHD5 PLIN5 PPI	Myeloid diff	GFP autofluor
Cc1cccc(N2CCN(C(=O)c3ccc4c(c3)OCCO4)CC2)c1C	-6	?	0	+	-2	11	+	0
Cc1ccc(NS(=O)(=O)c2ccc(Br)s2)cc1S(=O)(=O)N1CCOCC1	0	-9	-21	i	3	2	.	.
Fc1ccc2[nH]c3c(NCCN4CCOCC4)ncnc3c2c1	-2	0	.	i	-19	2	.	.
COc1ccc(-c2csc(NC3CCCCC3)n2)c(OC)c1	0	12	2	+	-3	-10	i	0
COc1cccc(Cn2cnc3c(N)c(C)c(C)cc32)c1	3	11	5	i	-7	-7	i	0
COc1cc2c(cc1OC)C(COc1ccc(F)cc1)N(C(=O)c1ccco1)CC2 (stereo unspecified)	1	12	-9	i	44	-3	.	.
CC1=C(C(=O)Nc2ccccc2Cl)C(c2ccc(N(C)C)cc2)NC(=O)N1 (stereo unspecified)	5	19	1	+	-15	8	i	0
CCN(CC)S(=O)(=O)c1ccc(N/N=C/c2ccccc2OCC(=O)O)c([N+](=O)[O-])c1	24	10	-19	i	7	-1	.	.
COc1ccc(CCC(=O)Nc2cnc3ccccc3c2)cc1	-4	-8	-12	i	-3	3	.	.
Cc1ccc(S(=O)(=O)Nc2ccc(S(=O)(=O)Nc3ncccn3)cc2)cc1	3	6	7	i	7	4	i	0
CCOC(=O)/C=C1/SCC(=O)N1CC(=O)Nc1ccccc1OC(F)F	-2	-10	-16	i	1	-8	.	.
O=C1CC(O)(c2ccccc2)C(c2ccccc2)=C1c1ccccc1 (stereo unspecified)	-7	2	-14	i	5	-10	.	.
Cc1ccc(Cl)cc1N(C(=O)c1csnn1)C(C(=O)NC1CCCC1)c1ccco1 (stereo unspecified)	0	-6	-5	i	2	-2	.	.
Cc1ccc(O)c(NC(=O)c2cc(-c3ccccc3)on2)c1	-4	0	3	+	-11	10	i	0
N#CC1=C(N)C(C#N)(C#N)C2(C(=O)Nc3ccccc32)C2CCCC=C12 (stereo unspecified)	-2	-2	-11	i	-6	-11	.	.
Oc1ccccc1N=Cc1ccc[nH]1	5	3	4	+	-21	-8	i	0
C[n+]1c(/C=C/c2ccc3c(c2)OCO3)ccc2ccccc21	3	.	0	i	-12	2	+	0
COc1ccc(/C=C2\SC(=S)N(NS(=O)(=O)c3ccc(C)cc3)C2=O)c(OC)c1	23	-4	-4	i	-2	-1	i	0
CC(=O)N1CCc2c(sc(NC(=O)c3ccc([N+](=O)[O-])o3)c2C#N)C1	3	12	4	+	-13	17	i	0
CC(C)(C)[C@@H]1C=C(C(=O)O)[C@H](c2ccc(Cl)cc2)N1S(=O)(=O)c1ccccc1	5	-1	-6	+	-3	4	i	3
COc1cc(/C=C2\SC(=S)N(Nc3ncc(C(F)(F)F)cc3Cl)C2=O)ccc1O	5	20	-24	i	-1	-13	.	.
O=C(NCCNCC(O)COc1ccc(O)cc1)N1CCOCC1 (stereo unspecified)	2	4	-1	i	1	13	.	.
CC1Cc2ccccc2N1CC(=O)Nc1ccc2c(c1)OCCCO2 (stereo unspecified)	-3	1	-4	i	1	4	.	.
CC(C)(C)OC(=O)C[C@@H]1C/C=C\C[C@H](CC(=O)N[C@H](CO)Cc2ccccc2)C(=O)N[C@@H](Cc2ccccc2)COC1=O	0	0	-8	i	27	1	i	0
COc1cccc(OC)c1NC(=O)Cn1nc(-c2ccc3c(c2)OCCO3)ccc1=O	2	-7	-2	.	4	-4	.	.
SMILES	DAGLB inh	Rtt109 HAT inh	HGIII-sPLA2 inh	Myeloid diff 2	H9c2 protect	ABHD5 PLIN5 PPI	Myeloid diff	GFP autofluor
O=C(c1ccc(S(=O)(=O)N2CCCCC2)cc1)N1CCN(CCN2C(=O)c3cccc4cccc(c34)C2=O)CC1	2	5	-3	+	46	-4	i	0
Cc1cc(-c2cc(-c3ccc(Cl)cc3)nc(N)c2C#N)co1	11	-24	14	+	-6	9	i	0
CC(C)c1nnc(NC(=O)Cn2nc(-c3ccc4c(c3)OCCO4)ccc2=O)s1	0	29	5	+	11	-4	i	0
COc1ccc(C2=Nc3ccccc3N(C(=O)c3ccc(C(F)(F)F)cc3)C2C(=O)Nc2c(C)cccc2C)cc1 (stereo unspecified)	.	.	5	i	.	5	i	0
CCN1CCN(CC(=O)N2N=C(c3cccs3)CC2c2ccc(OC)c(OC)c2)C(=O)C1=O (stereo unspecified)	0	-15	5	i	6	2	.	.
O=C(COc1ccc(-n2cnnn2)cc1)Nc1ccc(F)c(F)c1	2	-12	-3	i	0	-1	i	0
O=C(NCc1ccccc1)C(C(=O)c1ccc(F)cc1)n1ccccc1=O (stereo unspecified)	2	-10	-6	i	3	0	i	1
Cc1cccc(NC(=O)N(Cc2cc3cc(C)ccc3[nH]c2=O)CC2COCCO2)c1 (stereo unspecified)	3	20	-9	i	18	6	.	.
CCCCCSc1nncc(=O)[nH]1	-1	15	-5	+	0	9	i	1
COc1ccc(-n2c(=S)[nH]c3cc(C(=O)Nc4ccc(C)c(F)c4)ccc3c2=O)c(OC)c1	6	-3	4	+	-2	-5	i	0
CN(C(=O)c1cccc(NC(=O)Cc2cccc(NC(=O)C3CCN(S(=O)(=O)c4cccc([N+](=O)[O-])c4)CC3)c2)c1)C1CC1	-1	-6	-20	?	4	0	.	.
O=C(CSc1nc2ccccc2[nH]1)NC1CCCC1	1	-3	-3	i	-3	4	.	.
O=C(Nc1ccccc1Cl)c1ccc2nccnc2c1	-1	-2	5	?	-14	0	.	.
CCOC(=O)C1CCN(C(=O)Cc2ccccc2OC)CC1	-6	-18	1	i	11	-3	.	.
COc1ccc(-c2cc(C(F)(F)F)c3c(N)c(C(=O)NCCSC)sc3n2)cc1	-2	-7	4	i	8	-4	.	.
O=C(CNC(=S)NC(=O)c1ccc(Cl)cc1)c1ccccc1	-6	-4	-13	i	-1	-6	.	.
Cc1ccc(OCC(=O)N/N=C/c2ccccc2)c([N+](=O)[O-])c1	-1	6	1	i	-12	-2	.	.
